Source: PubChem BioAssay (NCI)
This is part of a sample that, as a whole, favours compounds with a hit. Of some 79,000 tested, about 15% had one in any assay. Unmarked numbers belong to inactive results. Calls of active or inactive are those of the source. Cut-off read from the data, not from the text of the source: active = growth inhibition above about 70%; inactive = the rest.

Experiment: NCI Yeast Anticancer Drug Screen. Data for the rad18 strain (AID 177)
Conditions: S. cerevisiae rad18 mutant growth inhibition, stronger effect = higher value
Procedure: Growth inhibition of yeast strains with defined genetic alterations is measured as a screen for potential anti-cancer activity. Selected strains with alterations in DNA damage repair or cell cycle control were exposed to compounds and growth inhibition was measured relative to vehicle treated controls. The strain used in this assay is rad18

SMILES | growth inhibition (at 1.2 µM) [%] | growth inhibition (at 3.7 µM) | growth inhibition (at 11.0 µM) | growth inhibition (at 33.0 µM) | growth inhibition (at 100.0 µM)
CC(C)CC(NC(=O)C(N)C(C)C)C(=O)NC(CCCCN)C(=O)Nc1ccc(N(CCCl)CCCl)cc1 (stereo not given) | -7 | -12% | -16% | -20% | -23%
CCNCC(=O)O[C@]1(CC)C(=O)OCc2c1cc1n(c2=O)Cc2cc3ccccc3nc2-1 | 25 | 27% | 21% | 22% | 13%
CC[C@@]1(O)C(=O)OCc2c1cc1n(c2=O)Cc2cc3ccccc3nc2-1 | -6 | 20% | 89% (active) | 93% (active) | 94% (active)
N#Cc1cc(N(CCCl)CCCl)c([N+](=O)[O-])cc1[N+](=O)[O-] | 64 | 82% (active) | 89% (active) | 95% (active) | 95% (active)
CCN(CC)CCBr | 17 | 54% | 86% (active) | 92% (active) | 96% (active)
CN(CCc1ccc(Br)cc1)CCN1CCCCC1 | 27 | 53% | 54% | 94% (active) | 98% (active)
CC1=C(O)C(=O)C=C2C1=CC=C1[C@@]2(C)CCC2(C)[C@@H]3C[C@@H](C)C(=O)C[C@]3(C)CC[C@]12C (stereo not given in full) | 9 | 28% | 96% (active) | 98% (active) | 97% (active)
CC(=O)O/C(=C1\C[C@H]2[C@@H]3CC=C4C[C@@H](OC(C)=O)CC[C@]4(C)[C@H]3CC[C@]2(C)C1=O)C(F)(F)F | -4 | -3% | 3% | -3% | -6%
